Results: PubChem BioAssay (NCI)
The panel holds about 83,000 compounds, 20% with a hit somewhere; the sample as a whole holds those more often.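 In brief: 96-well plates, 48 h treatment, single concentration, percent growth endpoint.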 Values without a mark were called inactive. Active and inactive are the calls of the source. The calls were made as follows: active = growth percent below 10; inactive = the rest.

Assays:
Test in all cases: NCI-60 one-dose screen, 48 h (100 = growth as untreated, 0 = no growth, -100 = all killed)
HCT-15 colon = settings: 10 µM unless noted
HT29 colon = settings: 10 µM unless noted
SNB-75 CNS = settings: 10 µM unless noted
SNB-19 CNS = settings: 10 µM unless noted
U251 CNS = settings: 10 µM unless noted
PC-3 prostate = settings: 10 µM unless noted
SK-MEL-5 melanoma = settings: 10 µM unless noted
UACC-62 melanoma = settings: 10 µM unless noted
LOX IMVI melanoma = settings: 10 µM unless noted
SK-MEL-28 melanoma = settings: 10 µM unless noted
EKVX NSCLC = settings: 10 µM unless noted
SN12C renal = settings: 10 µM unless noted
UO-31 renal = settings: 10 µM unless noted
TK-10 renal = settings: 10 µM unless noted
ACHN renal = settings: 10 µM unless noted
CAKI-1 renal = settings: 10 µM unless noted
A498 renal = settings: 10 µM unless noted
CCRF-CEM leukemia = settings: 10 µM unless noted
MOLT-4 leukemia = settings: 10 µM unless noted
SK-MEL-2 melanoma = settings: 10 µM

SMILES	growth (HCT-15 colon)	growth (HT29 colon)	growth (SNB-75 CNS)	growth (SNB-19 CNS) [%]	growth (U251 CNS)	growth (PC-3 prostate)	growth (SK-MEL-5 melanoma)	growth (UACC-62 melanoma)	growth (LOX IMVI melanoma)	growth (SK-MEL-28 melanoma)	growth (EKVX NSCLC)	growth (SN12C renal)	growth (UO-31 renal)	growth (TK-10 renal)	growth (ACHN renal)	growth (CAKI-1 renal)	growth (A498 renal)	growth (CCRF-CEM leukemia)	growth (MOLT-4 leukemia)	growth (SK-MEL-2 melanoma) [%]
O=c1[nH]c([C@@H]2CCCN2)nc2c1oc1ccc(Cl)cc12	66.3%	43.9%	7.8% (active)	74.8	42.6%	58%	51.2%	78.5%	39%	78.8%	61.4%	81.3%	58.4%	52.3%	71.5%	42.4%	6.25% (active)	63.1%	68.4%	–
CCc1nc(C(N)=O)c(Nc2ccc(N3CCC(N4CCN(C)CC4)CC3)c(OC)c2)nc1NC1CCOCC1	25%	-23.9% (active)	-45.3% (active)	29.8	32%	36.3%	66.4%	25.3%	-84.9% (active)	24%	46.6%	29.2%	4.67% (active)	25.4%	29%	20.2%	-92.6% (active)	6.04% (active)	17.2%	–
N#CCNC(=O)c1ccc(-c2ccnc(Nc3ccc(N4CCOCC4)cc3)n2)cc1	20.7%	24.2%	-4.36% (active)	50.8	19.3%	30.8%	25.1%	34%	4.92% (active)	36.7%	43.9%	31.5%	-60.4% (active)	-8.51% (active)	6.04% (active)	-5.7% (active)	-31.8% (active)	15.7%	7.11% (active)	–
COc1cc(C2CC(c3ccc(Cl)cc3)=NN2c2ccc(Cl)cc2)cc(OC)c1OC (stereo not drawn)	91.2%	94.7%	58.7%	88.1	85.1%	64.1%	97.9%	77%	99.8%	96.1%	–	88.4%	77.1%	98%	86%	82.3%	88%	84.7%	67.8%	98.8
CCN(CC)Cc1cc(Nc2cc(C(F)(F)F)c(C#N)c3nc4ccccc4n23)ccc1O	6.22% (active)	5.33% (active)	13.5%	18.5	8.94% (active)	6.16% (active)	-36.4% (active)	9.53% (active)	12.2%	29.6%	15.8%	5.86% (active)	-17.4% (active)	10.6%	4.68% (active)	6.96% (active)	-14.2% (active)	5.56% (active)	4.11% (active)	–
CO[C@H]1C[C@@H]2CC[C@@H](C)[C@@](O)(O2)C(=O)C(=O)N2CCCC[C@H]2C(=O)O[C@H]([C@H](C)C[C@@H]2CC[C@@H](OP(C)(C)=O)[C@H](OC)C2)CC(=O)[C@H](C)/C=C(\C)[C@@H](O)[C@@H](OC)C(=O)[C@H](C)C[C@H](C)\C=C/C=C/C=C/1C	47.6%	40.3%	17.6%	53	40.4%	42.2%	51.6%	39.5%	42.7%	54.4%	49.8%	53.9%	27.3%	46%	54.4%	50.1%	2.06% (active)	37.2%	28.8%	–
CN1CC[C@@H](c2c(O)cc(O)c3c(=O)cc(-c4ccccc4Cl)oc23)[C@@H]1CO	3.39% (active)	-12.6% (active)	-63.9% (active)	10.2	4.32% (active)	1.22% (active)	-9% (active)	-51.4% (active)	6.25% (active)	-25.6% (active)	0.493% (active)	12.4%	-5.4% (active)	5.71% (active)	4.44% (active)	5.86% (active)	-60.4% (active)	13.4%	1.59% (active)	–
O=C(N/N=C/c1ccc(Cl)cc1)c1cc(-c2cc3ccccc3o2)nn1-c1ccccc1	93%	107%	86.5%	94.5	96%	89.6%	56.3%	83.7%	84.7%	99.7%	89.6%	94.9%	–	94.8%	93.5%	100%	–	95.6%	78%	91.2
O=[N+]([O-])c1cc(Br)cc2c1[nH]c1ccc(Br)cc12	81.8%	58.8%	19.9%	81.1	58.4%	60%	88.1%	67.7%	38%	89.8%	60.2%	82.7%	25.5%	52.8%	32.9%	51.4%	76.2%	65.2%	77.1%	–
FC(F)(F)c1ccc(CNc2ccc(Cc3c[nH]c4ncc(Cl)cc34)cn2)cn1	19.9%	2.92% (active)	9.21% (active)	37	18.2%	18.3%	-59.8% (active)	6.74% (active)	15.2%	17.8%	30.3%	52.2%	10.7%	18.3%	31.6%	25.2%	18.3%	23.4%	7.19% (active)	–
Cc1ccc(F)c(NC(=O)Nc2ccc(-c3cccc4[nH]nc(N)c34)cc2)c1	7.06% (active)	2.74% (active)	29.8%	27.2	12.9%	30.8%	34.6%	37.1%	-8.35% (active)	36.1%	21.9%	24.9%	17.6%	2.19% (active)	15.4%	31.8%	30.1%	11.4%	15.5%	–
